Test results reported in PubChem BioAssay.
Values without a mark were called inactive. Active and inactive are the calls of the source. No stated cut-off is given here; in the data, active means fold change permeability below about 0.7 or above about 1.3; inactive means in between.

assay: modulators of brain endothelial barrier permeability, primary screen, cell-based, FITC-avidin fluorescence, HTS (AID 1963498); conditions: actives lie on both sides; further: test concentration not given here

Compound	fold change permeability
CNCCC(Oc1ccccc1OC)c1ccccc1 (centres undefined)	0.8
Nc1ccc(-c2ccc3ccccc3n2)cc1	1.1
COc1ccc2[nH]cc(CCNC(C)=O)c2c1	0.8
COc1cccc2c(NCc3ccccc3)nc(-n3c(N)nc4ccccc43)nc12	0.9
CCN(Cc1cccnc1)C(=O)CN(c1ccc(OC)nc1)S(=O)(=O)c1ccccc1C	1.9 (active)
Oc1cc2c(cc1O)CN(C(=S)NCCc1ccc(Cl)cc1)CCC2	1.8 (active)
COc1cc(O)cc(CCc2ccc(OC)c(O)c2)c1	1.9 (active)
O=C(c1ccc(OCCCc2cnc[nH]2)cc1)C1CC1	1
CC1(C)NC(=O)N(c2ccc([N+](=O)[O-])c(C(F)(F)F)c2)C1=O	1.1
CNCCC(Oc1ccccc1C)c1ccccc1 (centres undefined)	0.7 (active)
Cc1ccc(C(=O)Nc2sc(Nc3ccccc3)nc2C(N)=O)cc1	1.3 (active)
Cc1nnc(SCC2=C(C(=O)O)N3C(=O)[C@@H](NC(=O)Cn4cnnn4)[C@H]3SC2)s1	0.9
COc1ccc(/C=C/C(=O)Nc2ccccc2C(=O)O)cc1OC	1.4 (active)
CN1CCC[C@@H]1CCO[C@](C)(c1ccccc1)c1ccc(Cl)cc1	1.1
COC(=O)C1=C(C)NC(C)=C(C(=O)OC)C1c1cccc(NC(=O)NCCCN2CCC(c3cccc(OC)c3)CC2)c1	1.2
CC(N)(Cc1ccc(O)c(O)c1)C(=O)O (centres undefined)	0.9
CCc1cccc(N(C)C(N)=Nc2cccc3ccccc23)c1	1.1
COc1cc(O)c(C)c(O)c1C(=O)CCc1ccccc1	1.8 (active)
COc1cc(C[C@H](C)[C@H](C)Cc2ccc3c(c2)OCO3)ccc1O	1.7 (active)
N#Cc1c(N2CCCC2)nc(N)c2c(N)nc(N3CCCC3)cc12	1.8 (active)

Compound	fold change permeability
Nn1nnc2ccccc21	0.9
CC(C)NCC(O)COc1ccc(CCOCC2CC2)cc1 (centres undefined)	1.2
CC(C)C[C@H](NC(=O)[C@H]1O[C@@H]1C(=O)O)C(=O)NCCCCN=C(N)N	1.3 (active)
NC(Cc1ccc(Cl)cc1)C(=O)O (centres undefined)	0.9
Cn1cnc2c1c(=O)[nH]c(=O)n2C	1.3 (active)
Cn1cnc([N+](=O)[O-])c1Sc1ncnc2nc[nH]c12	1.1
COc1cc2c[n+](C)c3c4cc5c(cc4ccc3c2cc1OC)OCO5	1.1
CC(C)C[C@H]1C(=O)N2CCC[C@H]2[C@]2(O)O[C@](NC(=O)[C@@H]3C=C4c5cccc6[nH]c(Br)c(c56)C[C@H]4N(C)C3)(C(C)C)C(=O)N12	1.1
COc1cc2nc(N3CCN(C(=O)C4COc5ccccc5O4)CC3)nc(N)c2cc1OC (centres undefined)	1.4 (active)
COc1cc2c(cc1-c1c(C)noc1C)ncc1[nH]c(=O)n([C@H](C)c3ccccn3)c12	1.1
CCOC(=O)C1=C[C@]2(CC)CCCN3CCc4c(n1c1ccccc41)[C@@H]32	1.8 (active)
CN(C)c1ccccc1CN1CCCN(Cc2ccccc2N(C)C)C1c1ccncc1	1.1
Cc1ccc(O)c(N=Nc2ccccc2)n1	1.2
CC(C)=CCc1cc2c(cc1O)oc(=O)c1c3ccc(O)cc3oc21	1.4 (active)
C[C@H]1CC(=O)Nc2cc(C(=O)NCCC3CC3)ccc2N1C(=O)N1CC2CC2C1 (some centres undefined)	1.1
Cc1cccc(-c2[nH]c(Cc3cccc(C(N)=O)c3)nc2-c2ccc3nccnc3c2)n1	0.9
O=C(O)/C=C\C(=O)Nc1ccc(Oc2cccc(Oc3ccc(NC(=O)/C=C\C(=O)O)cc3)c2)cc1	0.9
O=C(c1ccoc1)N1CCN(c2cc(-c3ccco3)nc3cc(-c4ccccc4)nn23)CC1	1.2
O=P(O)(O)C(O)(Cn1ccnc1)P(=O)(O)O	0.8
